Experimental data taken from PubChem BioAssay (NCATS).
Records with an inconclusive call do not appear. Entries that show only a call come without a potency. The source made the active and inactive calls. Unless noted, calls come from the whole dose curve; as a rule, active = well fitted curve in the direction sought with a large enough effect; inconclusive = small, poorly fitted or top-dose-only effect, or another doubt; inactive = no such curve, though single readings can be large; an effect the other way counts as inactive or inconclusive.

Key:
[1] = S16 Schwann cell viability assay (CellTiter-Glo assay) (AID 624031); conditions: S16 rat Schwann cells viability, 24 h; series mostly up to 57.5 µM;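 note: cellular ATP luminescence as a viability measure; nearly all actives have a fitted effect of over 70% in size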
In short: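 This viability control uses native rat S16 Schwann cells grown in DMEM plus 10% FBS. After a 24 h compound treatment at 37 °C, CellTiter-Glo luminescence reports ATP content, scaled against DMSO-treated and cell-free wells.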

[2] = S16 Schwann cell PMP22 intronic element beta-lactamase assay (AID 624044; calls by dose curve; note: nearly all actives have a fitted effect of over 15% in size); conditions: S16 rat Schwann cells, PMP22 element beta-lactamase FRET, 24 h; series mostly up to 38.3 µM
In short: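 Rat S16 Schwann cells with beta-Lac driven by a PMP22 intronic element, compound-treated 24 h at 37 °C. LiveBLAzer FRET B/G read: 460 nm normalized to potassium clavulanate vs DMSO; 535 nm FRET as viability; concentration-effect curves classified.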

[3] = Cytotoxicity counterscreen for NFkB agonists and antagonists (AID 624476); conditions: NFkB reporter cell line viability counterscreen; series mostly up to 46.1 µM; note: potency is the fitted concentration of half-maximal effect
[4] = qHTS Assay for Identification of Small Molecule Agonists for NFkB Signaling Pathway. (AID 624478); conditions: NFkB pathway reporter cell assay, agonist mode, cells co-stimulated with 10 pM TNF alpha; series mostly up to 46.1 µM;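 note: compounds tested together with TNF alpha at its EC50 of 10 pM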
In short: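 Cells carrying an NFkB response element-driven beta-lactamase gene are co-treated with compound and 10 pM TNF alpha for 5 h, and reporter activity is then read as 460 and 530 nm fluorescence.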

[5] = qHTS Assay for Identification of Small Molecule Antagonists for NFkB Signaling Pathway. (AID 624479; calls by dose curve; note: potency is the fitted concentration of half-maximal effect); conditions: NFkB pathway reporter cell assay, antagonist mode; series mostly up to 38.3 µM
[6] = Cell Proliferation Assay against the HBL1 Cell Line (AID 651646); conditions: HBL1 DLBCL cells; at 46.1 µM (top of the series);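 note: cells exposed to compound for 48 h before reading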
In short: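 HBL1 ABC DLBCL cells, 500/well in RPMI with 5% FBS, treated for 48 h at 37C. Viability read by CellTiter-Glo luminescence, normalized to DMSO as 100% and 9.2 uM bortezomib as 0%.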

[7] = Cell Proliferation Assay against the TMD8 Cell Line (Caspase readout at 8 hrs) (AID 651713); conditions: TMD8 lymphoma cells, caspase activation luminescence; series mostly up to 46.1 µM
In short: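 Percent activity derived from Caspase-Glo signal, DMSO set to 0% and bortezomib (9.2 uM final) to 100%. TMD8 cells were exposed to compound for 8 h in RPMI with 5% FBS.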

[8] = S16 Schwann cell PMP22 intronic element firefly luciferase assay (AID 624032); conditions: S16 rat Schwann cells, PMP22 element FLuc, 24 h; series mostly up to 57.5 µM; note: nearly all actives have a fitted effect of over 30% in size
In short: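 Rat S16 Schwann cells stably carrying firefly luciferase driven by a PMP22 intronic element, in 10% FBS, treated 24 h at 37 C. ONE-Glo luminescence normalized to PTC124 control and DMSO (0%); curves classed by r2, magnitude and activity.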

[9] = Cell Proliferation Assay against the TMD8 Cell Line (AID 651645); conditions: TMD8 DLBCL cell line proliferation/viability; at 46.1 µM (top of the series);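 note: cells exposed to compound for 48 h before reading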
In short: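 Cell viability of the ABC DLBCL line TMD8 is measured by CellTiter-Glo luminescence following a 48-hour incubation with compound. Percent activity uses DMSO as 100% and 9.2 uM bortezomib (final) as 0%.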

[10] = Cell Proliferation Assay against the TMD8 Cell Line (Caspase readout at 16 hrs) (AID 651712); conditions: TMD8 lymphoma cells, caspase activation luminescence; series mostly up to 46.1 µM; note: potency is the fitted concentration of half-maximal effect
In short: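 TMD8 cells in RPMI with 5% FBS were treated with compound for 16 h at 37 C, then caspase 3/7 activation was read by Caspase-Glo luminescence. Percent activity was scaled to DMSO (0%) and 9.2 uM bortezomib final (100%).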

In the case of `O=C1C(CCC(O)c2ccc(F)cc2)C(c2ccc(O)cc2)N1c1ccc(F)cc1` (stereo not given), the outcome [1] is reported as “inactive”, the Potency [2] is reported as “inactive” and the Potency [3] is reported as “inactive”. For the same compound, the outcome [4] was “inactive”, the Potency [5] was “inactive” and the viability, percent of control [6] was 68%. The Potency [7] was “inactive”.

In the case of `N#CC(c1ccc(Cl)cc1)c1c(Cl)cc(-n2ncc(=O)[nH]c2=O)cc1Cl` (stereo not given), the outcome [1] is reported as “inactive”, the Potency [8] is reported as “inactive” and the Potency [2] is reported as “inactive”.

With `CCC(=O)N1CCN(c2ccc(-n3c(=O)ccc4cnc5ccc(-c6cnc7ccccc7c6)cc5c43)cc2C(F)(F)F)CC1` the Potency [3] was 13.2 µM (active), the outcome [4] was “inactive” and the Potency [5] was 5.3 µM (active). The viability (% of control) [9] was 3.32%, the viability, percent of control [6] was 4.82% and the Potency [10] was 18.7 µM (active). For the same compound, the Potency [7] was “inactive”.

With `CNC(=O)c1cc(Oc2ccc(NC(=O)Nc3ccc(Cl)c(C(F)(F)F)c3)c(F)c2)ccn1` the Potency [3] was 5.26 µM (active), the outcome [4] was “inactive” and the Potency [5] was 5.95 µM (active). For the same compound, the viability, percent of control [6] was 4.87%, the Potency [10] was “inactive” and the Potency [7] was “inactive”.

With `CN1CCN2c3ncccc3Cc3ccccc3C2C1` (stereo not given) the outcome [1] was “inactive”, the Potency [8] was “inactive” and the Potency [2] was “inactive”.

In the case of `CCC=CC[C@H]1C(=O)CC[C@@H]1CC(=O)OC`, the Potency [3] is reported as “inactive”, the outcome [4] is reported as “inactive” and the Potency [5] is reported as “inactive”. The viability, percent of control [6] was 109%, the Potency [10] was “inactive” and the Potency [7] was “inactive”.

For `NS(=O)(=O)c1cc(Cl)c(Cl)c(S(N)(=O)=O)c1`, the outcome [1] was “inactive”.

For `COc1cc2nccc(Oc3ccc(NC(=O)Nc4cc(C)on4)c(Cl)c3)c2cc1OC`, the Potency [3] was “inactive”, the outcome [4] was “inactive” and the Potency [5] was 16.8 µM (active). The viability (% of control) [9] was 6.06% and the viability, percent of control [6] was 26.7%.

For `COc1ccc2c(c1)CC[C@H]1[C@@H]2CC[C@]2(C)[C@@H](NCCCCCCN3C(=O)C=CC3=O)CC[C@H]12`, the Potency [3] was “inactive”, the outcome [4] was “inactive” and the Potency [5] was “inactive”. For the same compound, the viability, percent of control [6] was 33.1%.

In the case of `COc1ccnc(CS(=O)c2nc3ccc(OC(F)F)cc3[nH]2)c1OC` (stereo not given), the outcome [1] is reported as “inactive”, the Potency [8] is reported as “inactive” and the Potency [2] is reported as “inactive”.
